Source: PubChem (NMMLSC)
RGS16-Gao HTS = modulators of RGS16 binding to Galphao, primary screen, biochemical, human proteins, multiplexed bead flow cytometry | bead-based flow cytometry RGS16-Galphao binding, fluorescence; actives lie on both sides | binding response (% of control), % at 10 µM | 220,000 tested, 0.38% active | AID 1441, 2008;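 also: Galphao activated by GDP with aluminum fluoride before binding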
Target sequence (O15492 whole entry, looked up): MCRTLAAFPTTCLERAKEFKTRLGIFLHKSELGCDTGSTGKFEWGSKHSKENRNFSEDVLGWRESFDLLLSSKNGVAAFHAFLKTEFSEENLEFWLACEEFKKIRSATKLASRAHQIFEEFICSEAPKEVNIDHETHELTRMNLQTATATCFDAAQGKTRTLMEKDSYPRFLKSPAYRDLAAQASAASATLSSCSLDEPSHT
Target sequence (P09471 whole entry, looked up): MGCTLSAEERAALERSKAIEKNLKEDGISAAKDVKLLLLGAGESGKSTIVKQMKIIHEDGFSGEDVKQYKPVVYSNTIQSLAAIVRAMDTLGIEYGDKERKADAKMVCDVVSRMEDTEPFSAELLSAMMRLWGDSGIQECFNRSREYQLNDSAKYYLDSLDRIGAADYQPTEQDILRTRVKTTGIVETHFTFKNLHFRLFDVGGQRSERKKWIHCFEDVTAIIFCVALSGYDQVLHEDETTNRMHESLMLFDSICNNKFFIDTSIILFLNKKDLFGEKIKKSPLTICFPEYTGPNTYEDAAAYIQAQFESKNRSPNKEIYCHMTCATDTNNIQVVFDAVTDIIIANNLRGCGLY
RGS8-Gao = RGS8-Galphao binding modulators, primary screen, biochemical, multiplexed bead flow cytometry | response (percent of control binding), % at 10 µM | Guanine nucleotide-binding protein G(o) subunit alpha (Homo sapiens), P09471 | actives lie on both sides | 220,000 tested, 0.34% active; in the data active = response below about 60% or above about 140%; inactive = in between;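 also: Galphao activated as the GDP aluminium fluoride complex binding bead-coupled RGS8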
Target sequence (P09471 whole entry, looked up): as above
Avidin bead fluor = green autofluorescence of compounds with avidin beads – biophysical, 488/530 nm, flow cytometry, artefact control, profiling panel; compound fluorescence 488/530 nm; active compounds read high; fluorescence (KMESF) at 10 µM; 220,000 tested, 0.38% active; AID 1775, 2009; in the data active = fluorescence above about 47
RGS4-Gao reg = modulators of RGS4 binding to Galphao, primary screen, biochemical, multiplexed bead flow cytometry. Guanine nucleotide-binding protein G(o) subunit alpha (Homo sapiens), P09471. actives lie on both sides. binding response (% of control), % at 10 µM. 220,000 tested, 0.33% active; in the data active = binding response below about 49% or above about 150%; inactive = in between;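 also: fluorescent Galphao activated with aluminum fluoride binding bead-coupled RGS4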
GSH bead fluor = compound fluorescence on glutathione beads, profiling panel, artefact control, biophysical, 488/530 nm, flow cytometry; fluorescence (KMESF) at 10 µM; AID 1776, 2009; GSH beads flow cytometry, compound fluorescence 488/530 nm; active compounds read high; 190,000 tested, 0.25% active; in the data active = fluorescence above about 89;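 also: glutathione beads carrying GST-tagged Bcl family fusion proteins plus one bare bead set; values are compound well signal with DMSO vehicle wells as background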
RGS7-Gao = RGS7-Galphao binding modulators, primary screen, biochemical, multiplexed bead flow cytometry. Guanine nucleotide-binding protein G(o) subunit alpha (Homo sapiens), P09471. actives lie on both sides. binding response (% of control), % at 10 µM. 220,000 tested, 0.35% active. AID 1439, 2008; in the data active = binding response below about 49% or above about 150%; inconclusive = no clear call, values can overlap the other calls; inactive = in between;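 also: fluorescent Galphao held in activated GDP-AlF4 state binding bead-coupled RGS7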
RGS4-Gao HTS = modulators of RGS–Galpha-o binding, primary screen, biochemical, multiplexed beads, flow cytometry, RGS4/7/8/16/19 | multiplexed bead flow cytometry | shares compounds with RGS16-Gao HTS | RGS4–Galpha-o binding response, % at 10 µM | 1,600 tested, 99% active | AID 1504, 2009;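 also: fluorescently labeled Galpha-o bound to GDP with aluminium fluoride binding biotinylated RGS beads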
Avidin counter = disruption of biotin probe capture by avidin, counter-screen for RGS protein interaction modulators, biochemical, flow cytometry, bead-based | inhibition, % at 10 µM | streptavidin beads, fluorescein-biotin binding | shares compounds with RGS16-Gao HTS | 1,700 tested, under 10 active;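 active = inhibition above 50%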;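 also: median green fluorescence of gated singlet beads compared with DMSO control wells; 0% = DMSO wells and 100% = complete loss of bead fluorescence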
RGS8-Gao single = RGS8-Galphao binding modulators, confirmation, biochemical, multiplexed bead flow cytometry, single concentration. AID 1836, 2009. binding response (% of control), % at 10 µM. shares compounds with RGS16-Gao HTS. bead-based flow cytometry RGS8-Galphao binding, fluorescence; actives lie on both sides. 1,700 tested, 3% active; in the data active = binding response below about 72% or above about 130%; inactive = in between;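 also: Galphao activated as GDP AlF4 complex before binding bead RGS8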
RGS7-Gao confirm = RGS7-Galphao binding modulators, confirmation, biochemical, multiplexed bead flow cytometry, single concentration; shares compounds with RGS16-Gao HTS; response (percent of control binding), % at 10 µM; 1,700 tested, 7.8% active; bead-based flow cytometry RGS7-Galphao binding; actives lie on both sides; AID 1837, 2009; in the data active = response below about 75% or above about 130%; inactive = in between;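 also: fluorescent Galphao activated with GDP and aluminum fluoride binding bead-coupled RGS7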
RGS16-Gao single = modulators of RGS16-Galphao protein binding, confirmation, biochemical, single concentration, multiplexed bead flow cytometry | shares compounds with RGS16-Gao HTS | bead-based flow cytometry; actives lie on both sides | response (% of control binding), % at 10 µM | 1,700 tested, 4% active | AID 1838, 2009; in the data active = response below about 74% or above about 130%; inactive = in between;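 also: Galphao activated as the GDP aluminium fluoride complex binding bead-coupled RGS16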
RGS4-Gao confirm = modulators of RGS4-Galphao protein binding, confirmation, biochemical, single concentration, multiplexed bead flow cytometry; shares compounds with RGS16-Gao HTS; actives lie on both sides; binding response (% of control), % at 10 µM; 1,700 tested, 4% active; in the data active = binding response below about 74% or above about 130%; inactive = in between
RGS19-Gao conf = regulators of RGS19-Galphao binding, confirmation, biochemical, single point, multiplexed bead flow cytometry | shares compounds with RGS16-Gao HTS | bead-based flow cytometry RGS19-Galphao binding; actives lie on both sides | response (percent of control binding), % at 10 µM | 1,700 tested, 5% active; in the data active = response below about 50% or above about 160%; inactive = in between;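 also: 100% = no compound control and 0% = blank background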
* = called active by the depositor; u = inconclusive; x = not tested or not shown; [ ] = dose if it differs, or a comment. The list is not random: actives were taken first. Their share in the collection is about 1.2%. Unless noted, no rule for the calls is given here.

SMILES	RGS16-Gao HTS	RGS8-Gao	Avidin bead fluor	RGS4-Gao reg	GSH bead fluor	RGS7-Gao	Avidin counter	RGS8-Gao single	RGS7-Gao confirm	RGS16-Gao single	RGS4-Gao confirm	RGS19-Gao conf	others
OC(Cn1c2ccccc2c2ccccc21)C[n+]1cccc2ccccc21 (stereo not given)	101.9	97.4	78*	122.7	49	153.5*[activator]	-1.8	102.4	141.1*[activator]	103.1	131.8*[activator]	199.0*[activator]	RGS4-Gao HTS=122.7*
CCC(=NCCOc1ccc(Cl)cc1)c1c(O)n(C)c(=O)n(C)c1=O	174.7	83.8	59*	144.1	31	131.9	x	x	x	x	x	x
CCC(CC)C(=O)NC1CCSC1=O (stereo not given)	92.1	97.3	14	92.2	27	88.1	x	x	x	x	x	x
O=C(O)[C@H]1NC[C@H]2C[C@H]21	110.5	98.5	6	102.7	12	99.8	x	x	x	x	x	x
O=C(NC12CC3CC(CC(C3)C1)C2)OC1CN2CCC1CC2 (stereo not given)	127.7	101.3	10	166.7*[activator]	x	u	1.0	99.7	102.2	98.7	100.4	99.6
Cc1ccc(C(=O)N[C@@H](C)CN2C3=NC[C@@H](Cc4ccccc4)N3C[C@H]2Cc2ccc(O)cc2)cc1Br	9.1*	18.1*	-1	16.6*	22	5.7*	2.0	103.4	103.0	99.3	103.1	96.3
O=c1cccc2n1C[C@H]1C[C@@H]2CN2CCCC[C@@H]12	99.5	101.1	13	101.8	x	u	x	x	x	x	x	x
O=C(Cc1ccccc1)N1CCN(C/C=C/c2ccccc2)CC1	-0.6*	28.6*	4	-8.3*	10	7.9*	1.0	103.4	104.4	104.0	102.7	112.6
CCN1CCN(C(=O)COc2ccc3c(c2)C(=O)CC2(CCN(C(C)=O)CC2)O3)CC1	99.6	99.2	12	97.6	35	94.4	x	x	x	x	x	x
O=C(Cc1ccccc1)OCn1nnc2ccccc2c1=O	49.6	88.5	4	102.4	126*	101.7	x	x	x	x	x	x
COc1ccc(C(O)P(=O)(OC(C)C)OC(C)C)cc1 (stereo not given)	103.2	99.0	19	106.8	x	u	x	x	x	x	x	x
O=c1c2ccccc2nc(-c2ccco2)n1-c1ccccn1	104.8	101.6	7	105.8	261*	101.2	x	x	x	x	x	x
CC1CN=C(NCc2ccccc2)S1 (stereo not given)	100.4	98.7	10	97.2	54	97.4	x	x	x	x	x	x
CN1CCN(c2cc([N+](=O)[O-])ccc2Cl)CC1	100.1	103.2	10	103.3	14	100.8	x	x	x	x	x	x
CC(=O)CC(c1ccccc1[N+](=O)[O-])c1c(O)c2ccccc2oc1=O (stereo not given)	99.5	99.0	6	95.8	x	u	x	x	x	x	x	x
O=c1c2ccccc2nc(-c2ccco2)n1-c1cccnc1	103.2	104.1	8	104.1	273*	100.2	x	x	x	x	x	x
Cc1nc2ccccc2c(=O)n1-c1cccnc1	102.2	102.4	8	106.5	49	101.0	x	x	x	x	x	x
CCn1c(O)c(/C=N/N2CCOCC2)c(=O)n(CC)c1=S	14.1*	75.2	7	93.0	37	87.6	x	x	x	x	x	x	RGS4-Gao HTS=93.0*
O=c1[nH]c(=S)n(Cc2ccco2)c(O)c1C=NCc1cccs1	x	x	x	x	40	x	-1.1	87.1	53.3*	73.8*	66.4*	46.8*
CCC(CC)NC1CCCCC1OC (stereo not given)	108.8	101.8	13	103.9	5	97.3	x	x	x	x	x	x
O=c1[nH]c(=S)n(Cc2ccc(F)cc2)c(O)c1C=NCC1CCCO1 (stereo not given)	107.2	105.6	16	100.4	35	99.0	x	x	x	x	x	x
Clc1cc(Cl)cc(NC2=NCCS2)c1	-16.7*	16.9*	-3	-28.9*	x	u	0.0	103.3	106.1	102.1	105.6	98.2
CN1CCN2c3ccc(N)cc3CC3(C(=O)NC(=O)NC3=O)C2C1 (stereo not given)	100.7	101.8	7	100.5	x	u	x	x	x	x	x	x
O=c1[nH]c(=O)n(Cc2ccco2)c(O)c1C=NCc1cccs1	95.0	96.6	32	95.7	13	95.0	x	x	x	x	x	x
Cc1cccc(N2C(=O)NC(=O)/C(=C\c3cccn3-c3ccc(Cl)cc3)C2=O)c1	95.3	89.1	402*	128.6	12	233.1*[activator]	x	x	x	x	x	x	RGS4-Gao HTS=128.6*
O=S(=O)(c1ccccc1)N1CC1c1ccccc1 (stereo not given)	92.0	94.7	2	92.8	7	93.7	x	x	x	x	x	x
